An excerpt weighted towards active compounds, which were near 5.1% of everything screened.
S1P4 antagonist: S1P4 receptor antagonists, primary screen, cell-based | inhibition, % at 4.98 µM | Sphingosine 1-phosphate receptor 4 (Homo sapiens), O95977 | AID 1510, 2009 | S1P4-expressing cells, antagonist mode, reporter read-out | 220,000 tested, 0.26% active; in the data active = inhibition above about 29%;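 note: 0% = wells stimulated with agonist and 100% = vehicle wells without agonist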
RAM inhibit: inhibitors of the yeast RAM network, primary screen, dse1pr::URA3 reporter, 5-FOA selection; 190,000 tested, 1.8% active; AID 868, 2007; S. cerevisiae dse1pr::URA3 reporter, 5-FOA growth OD615, 2 d; analog-sensitive cbk1-as2 kinase mutant strain; inhibition, % at 50 µM;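 active = inhibition above a set limit, 3 SD over mean compound inhibition, cut at about 8.4% in these data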;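 note: 0% = DMSO-only wells with no growth and 100% = 10 µM 1-NA-PP1 full growth; inhibition rescues growth on 5-FOA so higher OD means more RAM inhibition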
S1P4 agonist: S1P4 receptor agonists, primary screen, cell-based. S1P4-expressing cell line, agonist reporter assay. activation, % at 4.98 µM. 220,000 tested, 0.35% active. AID 1509, 2009; in the data active = activation above about 11%;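 note: 0% = DMSO vehicle and 100% = reference agonist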
ROMK primary: ROMK potassium channel modulators, primary screen, cell-based, thallium flux, MLSMR library; B-score at 10 µM; Tet-inducible ROMK, thallium flux fluorescence; actives lie on both sides; 130,000 tested, 2% active;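 active = signal ratio slope over the read window, or its plate-corrected B-score, at least 3 SD from the plate mean, either direction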;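 note: B-score of the F/F0 ratio slope over 7 to 12 s after thallium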
Cl transport mod: KCC2 cotransporter modulators, thallium flux, primary screen, cell-based, HEK293 KCC2, FluoZin-2 fluorescence, MLSMR; Solute carrier family 12 member 5 (Homo sapiens), Q9H2X9; KCC2 cells, thallium flux FluoZin-2 fluorescence; B-score of Tl+ flux slope (higher = more flux/activation; lower = inhibition) at 10 µM; 190,000 tested, 2.2% active;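 active = thallium flux slope and its plate-corrected score both differing from the plate sample mean at a set confidence after two filtering rounds, in either direction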;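 note: slope of fluorescence scaled to starting intensity during 10 to 20 s after thallium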
S1P3 antag: S1P3 receptor antagonists, primary screen, cell-based; Sphingosine 1-phosphate receptor 3 (Homo sapiens), Q99500; CHO S1P3 NFAT-BLA reporter, FRET fluorescence, antagonist mode; inhibition, % at 4.98 µM; 170,000 tested, 0.27% active;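 active = inhibition above the plate cutoff, the mean inhibition of test wells on that plate plus 3 SD, cut at about 28% in these data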;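 note: cells challenged with S1P at its EC80 of 0.8 µM; blue over green emission ratio from cleaved BLA substrate after 4 h stimulation; 0% = S1P-stimulated wells and 100% = unstimulated DMSO-only wells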
KCC2 sec1: KCC2 modulators in sodium-free buffer, confirmation, cell-based, HEK293 KCC2, thallium flux, secondary assay | FluoZin2 fluorescence; active compounds read high | 3,700 tested, 15% active | shares compounds with Cl transport mod | normalised thallium flux (F/F0 slope) at 10 µM;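 active = thallium flux slope above the same plate's solvent-only control mean plus 3 SD; inconclusive = the two replicate wells disagree; inactive = no significant difference from solvent-only control wells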
KCC2 bumet counter: thallium flux persisting under bumetanide in KCC2 cells, confirmation, counter-screen for KCC2 modulator project, cell-based, HEK293 KCC2, FluoZin2, secondary assay 3 | shares compounds with Cl transport mod | HEK293-KCC2 + bumetanide/ouabain; active compounds read high | normalized thallium flux at 10 µM | 3,700 tested, 49% active | AID 1714, 2009;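 active = thallium entry rate above the same plate's blocked-transporter control wells by more than 3 SD; inconclusive = the two repeat wells disagree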;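 note: raw slope of fluorescence over initial fluorescence between 10 and 20 s after thallium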
KCC2 secondary2: KCC2 modulators without ouabain present, confirmation, cell-based, HEK293 KCC2, thallium flux, FluoZin2, secondary assay 2. shares compounds with Cl transport mod. thallium flux FluoZin2 fluorescence; actives lie on both sides; F/F0 rise rate, 10–20 s post-thallium. normalized thallium flux at 10 µM. 3,700 tested, 23% active. AID 1715, 2009;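 active = thallium flux slope more than 3 SD above or below the plate's solvent-only control mean, mostly below; inconclusive = the two repeat wells disagreed; inactive = no significant shift from solvent-only controls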;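 note: raw slope with 0.1% DMSO as baseline and bumetanide as block control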
HEK293 Tl flux: thallium flux modulation in parental HEK cells, confirmation, counter-screen for KCC2 modulator project, cell-based, counterscreen 1 | shares compounds with Cl transport mod | HEK293 parental cells, thallium flux FluoZin2, ouabain; baseline-ratio fluorescence slope, 10–20 s after thallium | thallium flux rate (normalised fluorescence) at 10 µM | 3,700 tested, 46% active | AID 1716, 2009;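 active = thallium flux rate significantly above the same plate's solvent-only control wells, beyond their mean plus 3 SD; inconclusive = the two replicate wells gave conflicting results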
KCC2 ouabain: KCC2 inhibitors and activators, ouabain retest, confirmation, HEK-KCC2 cells | shares compounds with Cl transport mod | 3,700 tested, 48% active | raw Tl+ flux slope (below DMSO = inhibition, above = activation) at 10 µM | HEK293-KCC2, thallium flux FluoZin2 fluorescence; bidirectional: low = inhibitor, high = activator;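 active = thallium flux slope beyond 3 SD from same-plate DMSO control mean in most replicates, usually higher, sometimes lower; inconclusive = repeat tests gave conflicting results; inactive = no significant difference from controls in most replicates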;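 note: slope of initial-normalized fluorescence between seconds 10 and 20 after thallium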
HEK counter2: native HEK Tl+ uptake effects, second counter-screen – HEK cells, counterscreen 2, counter-screen for KCC2 modulator project, confirmation | 3,700 tested, 33% active | HEK293 parental, thallium flux FluoZin-2 fluorescence slope | thallium flux slope at 10 µM | shares compounds with Cl transport mod;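 active = thallium flux slope above the same plate's solvent-control mean plus 3 SD in both duplicate wells; inconclusive = duplicate wells that disagreed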;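 note: run without ouabain in cells lacking the KCC2 cotransporter; slope of fluorescence scaled to its starting value between 10 and 20 s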
The depositor's hits bear a star; ? = inconclusive; nt = no result shown.

SMILES	S1P4 antagonist	RAM inhibit	S1P4 agonist	ROMK primary	Cl transport mod	S1P3 antag	KCC2 sec1	KCC2 bumet counter	KCC2 secondary2	HEK293 Tl flux	KCC2 ouabain	HEK counter2
COC(=O)CSc1ccnc2cc(Cl)ccc12	13.9	nt	0.7	0.000679	-3.19*	4.6	0.0096	?	0.0337	0.00343	0.0179	0.0116
COCCn1c(N2CCN(c3ccc(OC)cc3)CC2)nc2c1c(=O)n(C)c(=O)n2C	3.2	0.5	1.3	0	nt	-28.7	0.00882	0.00562	0.0308	0.00777	0.0182	0.0107
Cc1noc(C)c1CSc1ncnc2sc3c(c12)CCCCC3	-14.1	7.9	0.6	0.695	77.7*	-4.8	0.0329*	0.165*	?	0.0778*	0.112*	0.0277*
S=C(Nc1ccc(Cl)cc1Cl)NC1CCN(Cc2ccccc2)CC1	-6.9	0.0	-1.8	nt	-3.75*	-1.6	0.00741	?	0.0288	0.00789	0.021*	?
O=C(COc1ccc2ccccc2c1Br)Nn1cnnc1	-5.2	0.6	3.6	0.322	-4.67*	-12.7	0.0066	?	0.0251*	0.00788	?	0.0112
COC(=O)c1ccc(-c2nc3ccccc3o2)cc1	nt	nt	nt	nt	nt	-2.7	nt	nt	nt	nt	nt	nt
CN(C)c1oc(COc2ccccc2F)nc1C#N	7.2	-0.3	0.3	-0.463	-0.852	2.7	nt	nt	nt	nt	nt	nt
COc1ccc(-c2oc3ccccc3c(=O)c2OC(C)=O)cc1	-0.1	-0.5	0.2	0.429	54.9*	-7.5	0.0224*	0.0904*	0.0412	?	0.0706*	?
O=S(=O)(Nc1cc(Sc2cccc3cccnc23)c(O)c2ccccc12)c1ccccc1	17.7	8.1	0.7	nt	47.7*	-1.0	0.0351*	0.0799*	0.044*	0.0491*	0.0577*	0.0152*
Cc1c(C(=O)Nc2ccccc2-c2ccccc2)cccc1[N+](=O)[O-]	-24.4	1.4	1.4	nt	nt	nt	nt	nt	nt	nt	nt	nt
CCn1c(NC(=O)c2ccccc2)nc2ccccc21	-4.9	nt	0.5	nt	30.7*	-1.7	0.00629	0.0181*	0.0323	0.0161*	?	0.0161*
N#CC1=C(S)N=C(N)C(c2nc(-c3ccccc3)cs2)C12CCCCC2 (stereo unspecified)	8.2	3.0	-2.9	-1.02	-3.86*	nt	0.00937	0.00599	0.0222*	0.00688	0.0157*	0.00968
Cc1sc2nc(C(C)C)nc(SCC(=O)N3CCN(C(=O)c4ccco4)CC3)c2c1C	-2.6	1.8	0.3	-0.198	nt	7.9	0.00659	0.0166*	0.0288	0.0124*	0.019	0.0123*
CC1=C(C(=O)OCCOc2ccccc2)C(c2ccsc2)NC(=O)N1C (stereo unspecified)	-11.3	0.1	-0.9	-1.31	-6.61*	3.0	0.00843	0.00599	0.0301*	0.00381	0.016*	0.0106
CC(NC(=O)CNC(=O)C1O[C@@H]2OC(C)(C)O[C@@H]2[C@H]2OC(C)(C)O[C@@H]12)C(=O)O (stereo partly specified)	-3.4	-1.2	-0.9	1.11	-1.02	-0.5	nt	nt	nt	nt	nt	nt
OCCC1CN(Cc2ccccc2OC2CCCC2)CCN1Cc1ccsc1 (stereo unspecified)	16.4	0.0	-2.7	-2.47	-0.681	16.6	nt	nt	nt	nt	nt	nt
O=C1c2oc3ccccc3c(=O)c2C(c2cccc(F)c2)N1CCCO (stereo unspecified)	-18.9	5.8	1.8	0	6.71*	-28.8	0.00608	?	0.0288	?	0.0184	0.0104
COc1ccc(OCCN2C(=O)NC(C)(c3ccc(C)cc3)C2=O)cc1 (stereo unspecified)	4.5	-0.6	1.0	nt	4.04*	-18.2	0.00805	0.00537	0.0339	0.00419	0.0189	0.0111
COc1ccc(-c2nc(Cn3c(SCc4ccccc4F)nc4ccncc43)c(C)o2)cc1	-1.0	-0.2	1.2	nt	0.116	nt	nt	nt	nt	nt	nt	nt
COc1ccc(NC(=O)C(C)N2C(=O)c3ccccc3C2=O)cc1S(=O)(=O)N1CCOCC1 (stereo unspecified)	-4.3	1.2	2.8	1	0.18	8.2	nt	nt	nt	nt	nt	nt
COc1ccc2c(C)cc(=S)[nH]c2c1	5.6	2.2	0.8	0.598	8.03*	-16.2	0.0166	0.0155*	0.0295	0.0126*	0.0194	0.0145*
CCOc1ccc(CC(=N)C2=C(O)CC(C)(C)CC2=O)cc1OCC	-16.1	0.7	-0.8	1.1	-4.29*	7.3	0.00753	0.00526	0.0306	0.00636	0.0204	?
O=C(c1cnn2c(C(F)(F)F)cc(-c3ccccc3)nc12)N1CCCCC1c1cccnc1 (stereo unspecified)	-0.8	0.1	-0.3	0.886	-3.53	-7.6	0.00554	0.00396	0.0287	0.00539*	0.0166	0.0089
O=C(N/N=C/c1ccc(-c2cccc([N+](=O)[O-])c2)o1)c1cccs1	-2.5	4.9	0.8	0.0914	-0.22	10.2	nt	nt	nt	nt	nt	nt
COc1cc(-n2nc(C)c3c2OC(N)=C(C#N)C3c2ccccc2)c(Cl)c(Br)c1O (stereo unspecified)	-1.3	3.7	-1.6	nt	-2.57*	0.8	0.00626	0.00279*	0.0269*	0.00592*	0.014*	?
CC1CCN(CCCn2c(=S)[nH]c3c(sc4ccccc43)c2=O)CC1	-12.4	1.3	0.7	0.826	19.5*	-14.1	0.00636	0.0148*	0.0356	0.0164*	0.0264*	0.0179*
O=c1c(/C=N/OCc2ccc(Cl)cc2Cl)c[nH]n1-c1cccc(Cl)n1	-11.3	2.3	2.0	0.992	36.6*	10.4	0.00805	0.0774*	0.0746*	0.0711*	0.0735*	0.0662*

Screening results: PubChem, several laboratories
